Assay results as given in PubChem BioAssay (NCI).
Compounds without any hit were thinned out: in the full panel of roughly 83,000, 20% have a hit.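 Assay: single dose, 48 h. Readout: percent growth (0 = no net growth; negative = cell death). Active: <10.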 Values without a mark were called inactive. Activity calls are given as the source filed them.

How the values were obtained:
Assay in all cases: NCI-60 one-dose screen, 48 h (100 = growth as untreated, 0 = no growth, -100 = all killed)
Conditions in all cases: 10 µM unless noted
DU-145 prostate = tested on: DU-145 prostate
K-562 leukemia = tested on: K-562 leukemia
MALME-3M melanoma = tested on: MALME-3M melanoma
MDA-MB-231 breast = tested on: MDA-MB-231 breast
RXF 393 renal = tested on: RXF 393 renal
SF-268 CNS = tested on: SF-268 CNS
SF-295 CNS = tested on: SF-295 CNS
SF-539 CNS = tested on: SF-539 CNS
UACC-257 melanoma = tested on: UACC-257 melanoma
M14 melanoma = tested on: M14 melanoma

SMILES | growth (DU-145 prostate) [%] | growth (K-562 leukemia) | growth (MALME-3M melanoma) [%] | growth (MDA-MB-231 breast) [%] | growth (RXF 393 renal) | growth (SF-268 CNS) [%] | growth (SF-295 CNS) [%] | growth (SF-539 CNS) [%] | growth (UACC-257 melanoma) [%] | growth (M14 melanoma)
CN1CCOCCN(C)Cc2ccc3ccc(cc3c2)CN(C)CCOCCN(C)Cc2ccc3ccc(cc3c2)C1 | 57.8 | -10.3% (active) | 68.8 | 70.8 | 75.9% | 84.9 | 103 | 79.3 | 110 | 99.4%
CC(=O)N1N=C(c2ccc(Nc3nc(Nc4ccc(F)cc4)nc(Nc4ccc(F)cc4)n3)cc2)CC1c1ccc(N(C)C)cc1 (stereo not given) | 78.2 | 16.8% | 42.1 | 70 | 9.66% (active) | 74.4 | 18.2 | 65.5 | 74.2 | 40.2%
Cc1ccc(-c2nc(SCC(=O)N3CCN(c4cc5c(cc4F)c(=O)c(C(=O)O)cn5C4CC4)CC3)nc(Cl)c2C#N)cc1 | 106 | 98.2% | 106 | 99.7 | 106% | 93.5 | 97.4 | 100 | 99.3 | 99%
COc1cc(/C=C/c2cn[nH]c2-c2ccc(C)cc2)cc(OC)c1OC | 43.4 | 15.5% | 52.3 | 47.4 | 16.1% | 49.2 | 11.5 | 41.7 | 39.5 | -3.71% (active)
COc1ccc(CNc2ccc3nc(NC(=O)CN4CCCCCC4)sc3c2)cc1 | 99.2 | 44.6% | 96.3 | 77.7 | 97% | 108 | 83.8 | 102 | 86 | 85.9%
CCOC(=O)c1ccc[nH]1 | 116 | 88.5% | 87.7 | 126 | 94.1% | 100 | 114 | 91.9 | 90.8 | 96.2%
COc1cc2ncnc(Nc3ccc(F)c(Cl)c3)c2cc1OCC(=O)N1CCOCC1 | 57.3 | 88.4% | 98.2 | 108 | 107% | 75.3 | 90.6 | 97.7 | 106 | 90.4%
O=C(/C=C/c1ccccc1Cl)c1cccc(OCCCCOc2cccc(C(=O)/C=C/c3ccccc3Cl)c2)c1 | 102 | 99.2% | 91.9 | 102 | 99.6% | 106 | 104 | 101 | 98.2 | 86.5%
C=C(C)[C@@H]1CC[C@]2(C(=O)N3CCN(C)CC3)CC[C@]3(C)[C@H](CC[C@@H]4[C@@](C)(CCC(=O)O)[C@H](C(=C)C)CC[C@]43C)[C@@H]12 | 99.9 | 58% | 87 | 91.2 | 93.3% | 80.6 | 78.8 | 92.6 | 83.5 | 87.1%
COc1cc(Cc2cc(-c3ccccc3)nn(Cc3ccccc3)c2=O)cc(OC)c1OC | 77.7 | 20.6% | 35.2 | 50.1 | 31.7% | 47.4 | 31.5 | 70 | 32 | 44.1%
CC1SC(c2ccccc2O)N(NC(=O)CCC(=O)c2nc3ncccc3[nH]2)C1=O (stereo not given) | 102 | 109% | 94 | 103 | 96.4% | 95.7 | 96.2 | 93.1 | 99.4 | 97.6%
